Results on seven compounds are retold here after PubChem BioAssay (NCI).

SMILES strings stand for the structures. Compounds without any hit were thinned out: in the full panel of roughly 83,000, 20% have a hit.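 For each line, cells grew in 96-well plates with the test compound present at a single concentration for 48 hours.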 A number with no mark means an inactive call. The source made the active and inactive calls. Rule for the calls: active = growth percent below 10; inactive = the rest.

Some test systems named below: NCI-H23 lung; NCI-H226 lung; NCI-H322M lung; HOP-62 NSCLC; NCI-H460 lung; HOP-92 NSCLC; NCI-H522 lung; A549/ATCC NSCLC; 786-0 renal; COLO 205 colon; DU-145 prostate; K-562 leukemia; MALME-3M melanoma; MDA-MB-231 breast; RXF 393 renal; SF-268 CNS; SF-295 CNS; SF-539 CNS; UACC-257 melanoma; M14 melanoma.
What all share (assay): NCI-60 one-dose screen, 48 h (100 = growth as untreated, 0 = no growth, -100 = all killed)
What all share (settings): 10 µM unless noted

With `O=c1ccc2ccc(OCCN3CCCCC3)cc2o1`, the growth with NCI-H23 lung was 98.4%; with NCI-H226 lung it was 103%; in the assay with NCI-H322M lung, 97%; in the assay on HOP-62 NSCLC, 84.5%; with NCI-H460 lung, 108%; with HOP-92 NSCLC, -17.3% (active). Also, the growth is 86.6% in the assay on NCI-H522 lung; 98% in the assay on A549/ATCC NSCLC; 99.5% with 786-0 renal; 98.5% in the assay on COLO 205 colon; 118% in the assay on DU-145 prostate; -17.2% (active) in the assay with K-562 leukemia. The growth in the assay with MALME-3M melanoma was 107%; in the assay on MDA-MB-231 breast it was 95.7%; in the assay with RXF 393 renal, 114%; in the assay on SF-268 CNS it was 110%; in the assay on SF-295 CNS, 98.8%; in the assay on SF-539 CNS it was 106%. Further, the growth with UACC-257 melanoma was 89.3%; with M14 melanoma, 96.1%.

`CCN(CC)CCCNc1cc(OC)c(OC)c2cccnc12`: the growth in the assay on NCI-H23 lung was 7.1% (active); with NCI-H226 lung it was 110%; with NCI-H322M lung, 85.1%; in the assay with HOP-62 NSCLC, 58.3%; in the assay on NCI-H460 lung it was 23.4%; in the assay on HOP-92 NSCLC, 84.7%. For the same compound, the growth in the assay on NCI-H522 lung is 20.9%; in the assay on A549/ATCC NSCLC, 56.4%; with 786-0 renal, 43.4%; in the assay on COLO 205 colon, 98.4%; in the assay with DU-145 prostate it was 90.3%; in the assay with K-562 leukemia, 66.2%. The growth is 90.3% in the assay with MALME-3M melanoma; 74.2% in the assay on MDA-MB-231 breast; 113% in the assay with RXF 393 renal; 66.1% in the assay with SF-268 CNS; 79.5% in the assay with SF-295 CNS; 55.7% in the assay on SF-539 CNS. Moreover, the results for the growth with UACC-257 melanoma and in the assay with M14 melanoma were 67% and 48%, respectively.

Take `c1ccc(-c2ccc3c(c2)C2(CCNCC2)CN3)cc1`: the growth was 86.3% in the assay on NCI-H23 lung; 95.9% with NCI-H226 lung; 102% in the assay on NCI-H322M lung; 95.2% in the assay with HOP-62 NSCLC; 95.8% in the assay on NCI-H460 lung; 86.1% with HOP-92 NSCLC. Also, the growth was 88.3% in the assay with NCI-H522 lung; 112% in the assay with A549/ATCC NSCLC; 95.1% in the assay with 786-0 renal; 103% with COLO 205 colon; 99% with DU-145 prostate; 90% in the assay with K-562 leukemia. Also, the growth in the assay on MALME-3M melanoma is 94.1%; in the assay on MDA-MB-231 breast, 85.1%; in the assay with RXF 393 renal, 112%; in the assay with SF-268 CNS, 87.4%; in the assay with SF-295 CNS, 98.6%; in the assay with SF-539 CNS it was 97.8%. For the same compound, the growth with UACC-257 melanoma was 119%; in the assay on M14 melanoma, 92.3%.

In the case of `Cc1ccc2c(c1)=C/C(=C\c1cc(-c3ccccc3)[nH]c1O)C(=O)N=2`, the growth in the assay on NCI-H23 lung was 56.7%; in the assay on NCI-H226 lung it was 69.5%; in the assay with NCI-H322M lung, 82.2%; in the assay on HOP-62 NSCLC, 52%; in the assay with NCI-H460 lung, 25.6%; in the assay with HOP-92 NSCLC, 58%. Also, the growth with NCI-H522 lung is 27%; in the assay on A549/ATCC NSCLC it was 46.2%; in the assay with 786-0 renal, 41.6%; with COLO 205 colon, 33.1%; in the assay with DU-145 prostate it was 61.6%; in the assay with K-562 leukemia it was 13.7%. The growth with MALME-3M melanoma was 54.5%; in the assay on MDA-MB-231 breast, 50.6%; with RXF 393 renal it was 34.5%; in the assay on SF-268 CNS, 47.4%; in the assay with SF-295 CNS it was 32.8%; with SF-539 CNS, 8.94% (active). Also, the growth in the assay on UACC-257 melanoma is 64.7%; in the assay on M14 melanoma, 17.8%.

For the compound `Cc1nc2sc(C(=O)Nc3cccc(Cl)c3C)c(N)c2cc1C(=O)/C=C/c1ccccc1`, the growth in the assay with NCI-H23 lung was 28.6%; in the assay with NCI-H226 lung it was -52.2% (active); with NCI-H322M lung, 19.1%; in the assay on HOP-62 NSCLC, -11.2% (active); in the assay on NCI-H460 lung, -25.3% (active); in the assay on HOP-92 NSCLC it was 1.05% (active). In addition, the growth in the assay on NCI-H522 lung is -49.8% (active); with A549/ATCC NSCLC it was 10.1%; in the assay on 786-0 renal, -51.1% (active); with COLO 205 colon, -5.18% (active); in the assay with DU-145 prostate, 5.7% (active); with K-562 leukemia, 10.2%. Moreover, the growth in the assay on MALME-3M melanoma is 39.7%; in the assay with MDA-MB-231 breast, -38.4% (active); in the assay on RXF 393 renal, -82.8% (active); in the assay with SF-268 CNS it was 4.07% (active); in the assay with SF-295 CNS it was -14.8% (active); in the assay with SF-539 CNS it was -25.5% (active). For the same compound, the growth was 64.2% in the assay on UACC-257 melanoma and -15.9% (active) in the assay with M14 melanoma.

Take `Cc1[nH]n(-c2cccc(Cl)c2)c(=O)c1/C=C1\C=c2ccccc2=CC1=O`: the growth was -1.95% (active) in the assay with NCI-H23 lung; 1.04% (active) in the assay with NCI-H226 lung; 84.1% in the assay on NCI-H322M lung; -57.9% (active) with HOP-62 NSCLC; 79% in the assay on NCI-H460 lung; -2.07% (active) in the assay with HOP-92 NSCLC. The growth in the assay with NCI-H522 lung was -11.3% (active); in the assay on A549/ATCC NSCLC it was 60.4%; in the assay on 786-0 renal, -46.8% (active); in the assay with COLO 205 colon, -83.5% (active); in the assay with DU-145 prostate, 35.4%; in the assay on K-562 leukemia, 99.1%. For the same compound, the growth was 59% in the assay on MALME-3M melanoma; 4.08% (active) in the assay on MDA-MB-231 breast; -76.9% (active) in the assay with RXF 393 renal; 47.2% with SF-268 CNS; 25.6% with SF-295 CNS; 72.3% in the assay with SF-539 CNS. In addition, the growth in the assay with UACC-257 melanoma was 80%; with M14 melanoma it was 18.2%.

As to `COC1/C=C/OC2(C)Oc3c(C)c(O)c4c(O)c(c(/C=N/N(c5ccccc5)c5ccccc5)c(O)c4c3C2=O)NC(=O)C(C)=C/C=C/C(C)C(O)C(C)C(O)C(C)C(OC(C)=O)C1C` (stereo not given), the growth was 64.3% with NCI-H23 lung; -47.9% (active) in the assay on NCI-H226 lung; 109% in the assay with NCI-H322M lung; 73.1% in the assay on HOP-62 NSCLC; 56.5% with NCI-H460 lung; 79% in the assay with HOP-92 NSCLC. For the same compound, the growth in the assay on NCI-H522 lung was 37.6%; in the assay on A549/ATCC NSCLC, 57%; in the assay on 786-0 renal it was 106%; with COLO 205 colon, 8.26% (active); in the assay with DU-145 prostate, 90.1%; in the assay with K-562 leukemia, 72.4%. Moreover, the growth in the assay with MALME-3M melanoma was 111%; in the assay with MDA-MB-231 breast it was 90.9%; in the assay with RXF 393 renal it was -53.5% (active); with SF-268 CNS, 80.7%; with SF-295 CNS it was 65.1%; with SF-539 CNS it was 89.8%. For the same compound, the figures for the growth in the assay on UACC-257 melanoma and with M14 melanoma were 75.8% and 95.7%, respectively.
